High-throughput results as filed in PubChem.
This is a sample that favours compounds with a hit; in the whole collection about 28% have one here.
CYP2C9 inh = blockers of cytochrome P450 2C9 activity – biochemical, luminescence, ADME assay, primary screen. P11712. AID 777, 2007. inhibition, % at 5 µM. CYP2C9 Supersomes, luciferin-H conversion. 20% of 96,000 active;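 active = blocking of liver enzyme CYP2C9 beyond about 50% at 5 µM, limit read from the data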
CYP2C19 inhib = blockers of cytochrome P450 2C19 activity – biochemical, luminescence, ADME assay, primary screen; P33261; CYP2C19 Supersomes, luciferin-H EGE luminescence, 30 min; inhibition, % at 5 µM; 21% of 96,000 active; AID 778, 2007;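 active = CYP2C19 inhibition above a set limit at 5 µM in the primary screen, cut at about 50% in these data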;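 note: plate controls were negative control wells for no effect and 2.5 mM tranylcypromine positive control for full effect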
CYP2C19 act = human CYP2C19 activators, primary screen, biochemical, luminescence. activation factor at 5 µM. AID 1025, 2008. 96,000 tested, under 10 active. recombinant CYP2C19, luciferin-H EGE luminescence; hits give high values; 0 = fully inhibited enzyme, 1 = untreated enzyme. Cytochrome P450 2C19 (Homo sapiens), P33261;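 active = activation factor of at least 2 at 5 µM in the primary screen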;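 note: 0 = wells with 2.5 mM tranylcypromine and 1 = vehicle-only wells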
D1 allo mod = D1 CRE-luciferase signal change, two-sided – cell-based, HEK293 D1, dopamine EC30, D1 allosteric modulator project, primary screen | D(1A) dopamine receptor (Homo sapiens), P21728 | dopamine EC30 potentiation; actives deviate in either direction | B-score at 10 µM | 5.9% of 58,000 active | AID 641, 2007;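 active = luminescence count or its row- and column-corrected plate score outside the 99.7% band of the plate's sample wells, on either side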
DAT uptake mod = changed hDAT dopamine uptake under cocaine IC80, either direction, primary screen, cocaine antagonist project, cell-based, LLC-PK1 hDAT, [14C]-dopamine uptake, MLSMR; AID 449768, 2010; 1.3% of 110,000 active; B-score at 10 µM; LLC-PK1 hDAT cells, [14C]-dopamine uptake with cocaine IC80; actives deviate in either direction;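 active = Z score or B-score, a plate-position-corrected score, falls beyond the plate's 99.7% confidence bounds, in either direction; inactive = both scores lie inside the 99.7% bounds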;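 note: scored against the spread of the other compound wells on the same plate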
Target sequence (Q01959 whole entry, looked up): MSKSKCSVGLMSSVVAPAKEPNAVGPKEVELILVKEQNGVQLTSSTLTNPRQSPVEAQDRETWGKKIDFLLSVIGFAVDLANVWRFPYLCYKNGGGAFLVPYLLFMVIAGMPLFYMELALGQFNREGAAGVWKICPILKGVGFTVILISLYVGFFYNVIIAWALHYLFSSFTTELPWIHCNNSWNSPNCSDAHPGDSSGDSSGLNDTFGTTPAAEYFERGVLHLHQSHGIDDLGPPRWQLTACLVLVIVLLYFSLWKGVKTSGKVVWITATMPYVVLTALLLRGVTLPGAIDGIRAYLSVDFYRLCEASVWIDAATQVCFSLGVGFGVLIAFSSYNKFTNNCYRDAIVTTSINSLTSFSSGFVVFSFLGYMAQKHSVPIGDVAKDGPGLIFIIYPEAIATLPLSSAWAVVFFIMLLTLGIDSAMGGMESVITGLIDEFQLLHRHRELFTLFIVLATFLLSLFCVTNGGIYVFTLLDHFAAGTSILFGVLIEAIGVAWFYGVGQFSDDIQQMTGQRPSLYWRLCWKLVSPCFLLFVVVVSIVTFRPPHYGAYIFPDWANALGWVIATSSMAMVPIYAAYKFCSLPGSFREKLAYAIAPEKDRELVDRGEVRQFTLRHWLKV
CYP2C9 act = human CYP2C9 activators, primary screen, biochemical, luminescence | Cytochrome P450 2C9 (Homo sapiens), P11712 | activation factor at 5 µM | 1.4% of 96,000 active | recombinant CYP2C9, luciferin-H conversion; hits give high values; factor 1 = untreated enzyme, 0 = blocked | AID 1024, 2008;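 active = activation factor of 2 or more for CYP2C9 at a 5 µM dose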;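 note: 0 = sulfaphenazole-blocked wells and 1 = vehicle-only wells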
Numbers without * were called inactive; x = no result given.

SMILES | CYP2C9 inh | CYP2C19 inhib | CYP2C19 act | D1 allo mod | DAT uptake mod | CYP2C9 act
COc1ccc(NC(=O)CN(C2CCCCC2)S(C)(=O)=O)cc1Cl | 25.0 | 29.4 | 0.7 | x | 0.312 | 0.8
O=C(Nc1cccc(Cl)c1)ON=C1c2ccccc2-c2ccccc21 | 62.7* | 11.3 | 0.9 | x | -0.00533 | 0.4
CC(=O)N(Cc1c(C)nn(-c2ccccc2)c1Cl)c1ccc(Cl)cc1 | 48.6 | 89.9* | 0.1 | x | 1.96 | 0.5
Cc1c(NS(=O)(=O)c2ccc(Br)s2)c(=O)n(-c2ccccc2)n1C | 54.2* | 46.6 | 0.5 | -0.28 | 0.552 | 0.5
N#Cc1ccccc1CSc1nc(O)cc(=O)[nH]1 | -10.3 | -0.2 | 1 | 0.44 | -0.0317 | 1.1
CCn1c(SCC(=O)Nc2nc3ccccc3s2)nnc1-c1ccc(OC)cc1 | 2.8 | -4.8 | 1 | 0.44 | 0.0341 | 1
Cc1nc(CSc2ccc(Cl)cc2)cc(NCc2ccccc2)n1 | 91.1* | 85.0* | 0.2 | x | 0.31 | 0.1
Oc1cc2ccccc2cc1-c1n[nH]c(=S)o1 | 68.1* | -4.3 | 1 | -0.911 | 0.511 | 0.3
CCOc1ccccc1NC(=S)/C(=C(\[O-])c1ccc2c(c1)OCCO2)[n+]1ccc(CC)cc1 | 61.6* | 58.7* | 0.4 | x | -0.127 | 0.4
COc1ccc(-c2csc(NC(=O)C3CCCCN3S(=O)(=O)c3ccccc3)n2)cc1 (configuration not stated) | 88.3* | 38.9 | 0.6 | x | 0.903 | 0.1
Cc1cc2ncc(-c3ncc(C(F)(F)F)cc3Cl)cn2n1 | 0.9 | 17.9 | 0.8 | x | -0.803 | 1
CCC/S(CC1CC1(Cl)Cl)=N\S(=O)(=O)c1ccc(C)cc1 (configuration not stated) | -3.4 | 5.3 | 0.9 | x | 0.522 | 1
O=C(Cc1cscn1)c1ccc(O)cc1O | -16.3 | -1.5 | 1 | 0.0392 | 1.21 | 1.2
Cc1cc(/C=C2\SC(=Nc3ccccc3)NC2=O)c(C)n1-c1ccc(S(N)(=O)=O)cc1 | 59.9* | 18.9 | 0.8 | x | 0.118 | 0.4
N/C(=N\c1nc2c(c(=O)[nH]1)CCCC2)Nc1ccc(Oc2ccccc2)cc1 | x | x | x | x | -0.0726 | x
O=C(OC(C(=O)NCC1CCCO1)c1ccc(F)cc1)c1cccs1 (configuration not stated) | x | x | x | x | -0.147 | x
CCn1c(SCC(=O)NC(=O)NCc2ccco2)nnc1-c1cccs1 | 18.2 | 36.4 | 0.6 | x | -0.292 | 0.8
CC1(C(=O)O)CCC(C(=O)NC2CCCCCC2)C1(C)C (configuration not stated) | -16.6 | -21.2 | 1.2 | x | 0.16 | 1.2
COc1ccc(Nc2nnc(Cc3ccc(Cl)cc3)c(=O)[nH]2)c(OC)c1 | 62.1* | 39.0 | 0.6 | -1.97 | -0.77 | 0.4
COC(=O)C1C(O)=C(C=NCc2ccccc2)C(=O)CC1(C)C (configuration not stated) | 12.3 | 16.1 | 0.8 | x | 0.337 | 0.9
O=C(CN(CC1CCCO1)C(=O)CNS(=O)(=O)c1ccc(Cl)cc1)NCCc1ccccc1 (configuration not stated) | 17.2 | 24.7 | 0.8 | x | 0.0923 | 0.8
N#Cc1ccccc1N=C1CCCN1Cc1ccccc1 | 21.6 | 84.6* | 0.2 | -0.258 | -1.22 | 0.8
Cc1ccc(SCC(=O)Nc2cccc(-c3nnc(-c4ccco4)o3)c2)cc1 | 91.2* | 22.7 | 0.8 | x | 0.144 | 0.1
O=C(c1ccccc1)c1cccc(NC(=O)c2ccc(Br)o2)c1 | 94.7* | 63.8* | 0.4 | x | -9.72* | 0.1
CC(C)NC1=C(Cl)C(=O)c2ccccc2C1=O | 34.8 | 89.9* | 0.1 | x | 0.882 | 0.7
SMILES | CYP2C9 inh | CYP2C19 inhib | CYP2C19 act | D1 allo mod | DAT uptake mod | CYP2C9 act
Cc1sc2nc(SCC(=O)NCc3cccs3)[nH]c(=O)c2c1C | 66.8* | 18.7 | 0.8 | 0.741 | -0.69 | 0.3
COc1ccccc1Nc1nc(N)nc(CN2CCCCCC2)n1 | -7.2 | -14.5 | 1.1 | 1.15 | -0.326 | 1.1
CCCCC(O)(C(NC=O)C(=O)OC)C(F)(F)F (configuration not stated) | -16.6 | 13.5 | 0.9 | -0.0173 | -8.6* | 1.2
Cc1ccc2nc(NC(=O)Cc3cccs3)sc2c1 | 27.7 | 23.8 | 0.8 | x | 0.03 | 0.7
Cc1nn2c(-c3ccc(Cl)cc3Cl)nnc2s1 | 12.6 | 51.7* | 0.5 | 1.06 | 0.032 | 0.9
COc1ccc(S(=O)(=O)N2CCCCCC2)cc1C(=O)OCC(=O)NC(N)=O | 21.2 | 10.1 | 0.9 | 0.445 | -0.871 | 0.8
S=C(NCCSCc1ccc(Cl)c(Cl)c1)Nc1ccccc1 | x | x | x | x | 0.864 | x
COc1ccccc1N1CCN(C(=O)c2cc3n(n2)C(C(F)(F)F)CC(c2ccco2)N3)CC1 (configuration not stated) | 58.7* | 6.2 | 0.9 | -0.589 | 0.787 | 0.4
Cc1nc(N2CCC3(CC2)OCCO3)c2nnn(Cc3ccccc3F)c2n1 | 75.1* | 68.7* | 0.3 | x | 1.77 | 0.2
CCOc1ccccc1NS(=O)(=O)c1cccs1 | -160.7 | 77.6* | 0.2 | 0.0753 | -0.665 | 2.6*
O=C(CN1C(=O)CSc2ccccc21)Nc1ccc2c(c1)OCCO2 | -118.5 | 29.6 | 0.7 | 0.398 | -0.668 | 2.2*
CCCCNC(=O)C(C#N)c1nc2ccccc2nc1N1CCN(c2ccccc2F)CC1 (configuration not stated) | x | x | x | 0.0375 | -1.1 | x
CCNC(=O)c1sc(-c2ccccc2)nc1C | -9.9 | 55.6* | 0.4 | 0.748 | 0.815 | 1.1
COc1ccc(S(=O)(=O)N2CCCC2C(=O)Nc2ccc(C)cc2)cc1 (configuration not stated) | 54.1* | 76.4* | 0.2 | -0.609 | -0.727 | 0.5
CC(C)(C)NC(=O)c1cccc(NC(=O)c2ccco2)c1 | x | x | x | x | -0.834 | x
COc1ccccc1NC(=O)Cc1cccs1 | -41.6 | 37.2 | 0.6 | 0.107 | 0.0215 | 1.4
CC1=C(C(=O)Nc2cccc(C)n2)C(c2ccc3c(c2)OCO3)C2=C(CC(c3ccco3)CC2=O)N1 (configuration not stated) | 93.9* | 86.5* | 0.1 | 0.43 | 0.676 | 0.1
CC(C)n1cc(/C=C2/SC(=O)N(CC(=O)N3CCCC3)C2=O)c2ccccc21 | 19.3 | 13.8 | 0.9 | x | -0.237 | 0.8
CCN(CC)S(=O)(=O)c1ccc(C(=O)Nc2c3c(nn2C(C)(C)C)CS(=O)(=O)C3)cc1 | 76.2* | -3.3 | 1 | -0.00434 | 0.0254 | 0.2
CCCCNC(=O)Nc1ccnn1C1CCCCC1 | 15.1 | 56.8* | 0.4 | -0.115 | -0.046 | 0.8
COc1ccc(OC)c(C2=NOC(C(=O)Nc3cc(C)nn3-c3ccccc3)C2)c1 (configuration not stated) | 17.0 | 42.8 | 0.6 | 0.652 | 0.304 | 0.8
